Shiga toxin inh = inhibitors of Shiga toxin in Vero cells | inhibition, % at 38.7 µM | Vero cells, Shiga toxin protein synthesis inhibition reporter | hit rate 9.2% among 290,000; in the data active = inhibition mostly above about 28%, no sharp cut-off; inactive = mostly below about 43%; note: 0% is about no effect
Pf growth 96h = P. falciparum growth inhibition at 96 hours. P. falciparum luciferase reporter growth, 96 h. Potency, µM (titrated, usually from 28.7 µM), inactives show at the top dose activity change, negative = inhibition, usual class: inhibitors. hit rate 6.9% among 320,000; note: potency is the fitted concentration of half-maximal effect; % is set by controls: 0 for no effect and ±100 for the full control effect
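P. falciparum expressing integrated firefly luciferase, in erythrocytes at 2% hematocrit, 0.05% parasitemia, incubated with compounds 96 h at 37 C, 5% CO2. Growth inhibition read as loss of luminescence; two-generation exposure targets delayed-death apicoplast inhibitors.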
Cycloheximide cs = affects cycloheximide protein synthesis inhibition readout, counter-screen; cell reporter, cycloheximide protein synthesis inhibition counterscreen; max response, %; hit rate 12% among 300,000; AID 2314; in the data active = max response mostly above about 13%, no sharp cut-off; inactive = mostly below about 14%; note: read at 38.3 µM for the half of the compounds with a filed dose; 0% is about no effect
LmPK inhibitor = blocks Leishmania mexicana pyruvate kinase activity. AID 1721. purified LmPK, Kinase-Glo ATP luminescence, 1 h. Q27686. Potency, µM (highest dose often 57.5 µM), inactives show top-dose activity change, negative = inhibition, hits mostly inhibitors. hit rate 0.37% among 290,000; note: potency is the fitted concentration of half-maximal effect; % is set by controls: 0 for no effect and ±100 for the full control effect
Target sequence (Q27686 whole entry, looked up): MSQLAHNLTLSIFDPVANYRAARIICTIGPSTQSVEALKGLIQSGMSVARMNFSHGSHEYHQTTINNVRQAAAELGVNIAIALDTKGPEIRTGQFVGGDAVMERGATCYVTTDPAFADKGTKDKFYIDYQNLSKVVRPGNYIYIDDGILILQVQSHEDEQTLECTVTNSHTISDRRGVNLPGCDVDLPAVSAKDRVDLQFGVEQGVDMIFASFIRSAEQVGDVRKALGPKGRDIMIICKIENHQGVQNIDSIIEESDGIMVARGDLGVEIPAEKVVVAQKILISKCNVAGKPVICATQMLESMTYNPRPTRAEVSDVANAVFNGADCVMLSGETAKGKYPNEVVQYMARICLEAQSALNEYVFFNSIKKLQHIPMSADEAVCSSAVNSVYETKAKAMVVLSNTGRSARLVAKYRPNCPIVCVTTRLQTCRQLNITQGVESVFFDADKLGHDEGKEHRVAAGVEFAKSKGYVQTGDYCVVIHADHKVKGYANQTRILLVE
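Purified LmPK (0.1 nM) converted ADP (0.1 mM) to ATP with PEP (0.5 mM) in imidazole buffer pH 7.2 with KCl and MgCl2, 1 h at room temperature. ATP was read by Kinase-Glo luminescence; data normalized to uninhibited and no-enzyme controls.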
Pf growth 48h = P. falciparum growth inhibition at 48 hours (one generation). P. falciparum luciferase growth in erythrocytes, 48 h. Potency, µM (titrated, usually from 28.7 µM), without a hit: top-dose activity change, negative = inhibition, usual class: inhibitors. hit rate 5.9% among 310,000; note: potency is the fitted concentration of half-maximal effect; % is set by controls: 0 for no effect and ±100 for the full control effect
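A one-generation exposure of luciferase-tagged malaria parasites in RPMI 1640/Albumax erythrocyte culture, 37 C and 5% CO2. Inhibition is inferred from decreased luminescence after adding detection reagent.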
Starred values were filed as active, the others as inactive; i = inactive; ? = inconclusive; / = not tested or not shown; + = active, no number; [ ] = another dose, or the depositor's remark. An excerpt weighted towards active compounds, which were near 22% of everything screened. Unless noted, calls come from the whole dose curve; as a rule, active = well fitted inhibition curve with a large enough effect; inconclusive = small, poorly fitted or top-dose-only effect, or another doubt; inactive = no such curve, though single readings can be large or run the other way.

SMILES	Shiga toxin inh	Pf growth 96h	Cycloheximide cs	LmPK inhibitor	Pf growth 48h
Clc1cccc(/C=N\Nc2nccs2)c1	65	109%	20*	1%	/
CCCCn1c(=O)[nH]c(=O)c2c1nc(-c1ccccc1F)n2Cc1ccccc1OC	-8	?	-1	11%	?
Cc1sc2ncnc(Sc3ccccc3C(=O)O)c2c1C	1	-1%	-2	-5%	-2%
O=[N+]([O-])c1ccc(S(=O)(=O)Nc2ccccn2)cc1	/	?	0	-2%	4%
CCOC(=O)C1=C(C)N(CCCC(=O)NCc2ccc3c(c2)OCO3)C(=O)NC1c1ccc(Br)cc1 (centres undefined)	-12	?	-3	2%	-29%
OCC[C@H]1C[C@H](O)[C@@H](O)[C@@]2(CCCCO2)O1	-22	11%	-2	2%	13%
Fc1ccc(-c2cnn3c(-c4ccncc4)ccnc23)cc1	73*	i	22*	-16%	145%
CCn1c(C)[n+](CCOCC[n+]2c(C)n(CC)c3cc(Cl)c(Cl)cc32)c2cc(Cl)c(Cl)cc21	1	10µM*	-3	-6%	/
NC(=O)NS(=O)(=O)c1ccc(N)cc1	/	-11%	/	/	-4%
COc1ccc(CC(=O)NNC(=O)Cc2ccc(OC)cc2)cc1	15	-5%	-2	3%	10%
O=C(Cc1ccccc1)Nc1cccc([N+](=O)[O-])c1	18	-1%	11	-5%	4%
CN(Cc1ccccc1)C(=O)CCn1c(=O)c2cccn2c2cccnc21	14	?	-1	12%	?
COc1ccc(C(Nc2ccccn2)c2c(NC(=O)c3ccco3)sc(C)c2C)cc1 (centres undefined)	29	?	29*	-3%	4.7µM*
C/C(=C\C(=O)c1ccccc1)NNC(=O)c1ccc(Cl)cc1	/	0%	22*	25%	-4%
COc1ccccc1NCC(=O)c1ccc(C)c(C)c1	/	5%	16*	-1%	29%
O=C(c1ccc(F)cc1Cl)N1CCN(CCc2ccccc2)CC1	-9	8.3µM*	1	-1%	5%
O=C(CSc1ccc2nnc(-c3ccccn3)n2n1)Nc1ccc(F)cc1	-1	50%	-2	-7%	26%
CCC(C(=O)NCCc1ccc(C)cc1)n1nc(C)c2c(C)n(-c3ccccc3)nc2c1=O (centres undefined)	-3	0%	2	1%	?
COc1cccc(C(=O)COC(=O)c2n[nH]c(=O)c3ccccc23)c1	-3	-2%	-3	1%	3%
O=C(OCc1nc2ccccc2s1)c1ccc(Br)s1	29	37%	25*	-5%	32%
O=C1C[C@H]2[C@H](CO)[C@@H](OC(=O)c3ccc(-c4ccccc4)cc3)C[C@H]2O1	109*	52%	50*	-5%	87%
CCN1CCN(CCCNC(=O)c2cc3c(=O)[nH]c4ccccc4c3s2)CC1	-4	10µM*	-5	-6%	/
Cc1nc(-c2ccc(Cl)cc2)sc1C1(C)CC(c2ccc(F)cc2)=NO1 (centres undefined)	47*	44%	25*	-1%	8%
Cc1cc(C)nc(SC2=CS(=O)(=O)c3ccccc32)n1	14	-25%	8	4%	?
O=C(CSCc1ccc(F)cc1)Nc1ccccc1	53*	44%	30*	4%	-8%
SMILES	Shiga toxin inh	Pf growth 96h	Cycloheximide cs	LmPK inhibitor	Pf growth 48h
O=C(Nc1nnc(-c2ccccc2Cl)o1)c1nc2ccccc2s1	22*	33%	14*	1%	24%
O=S(=O)(c1ccc2c(c1)OCCO2)N1CCN(S(=O)(=O)c2cc(F)c(F)cc2F)CC1	-11	/	-9	/	/
COc1ccccc1N(C)C(=O)c1cc(S(=O)(=O)N2CCCC2)cn1C	2	-5%	3	-1%	23%
COC(=O)c1ccccc1NC(=O)C1=CC(c2cccs2)=NS(=O)(=O)N1C	-1	38%	2	-1%	16%
O=C(NCCc1c[nH]c2ccccc12)c1ccc2c(c1)OCO2	108*	299%	54*	-2%	177%
CCN/N=C(\Cc1nc2ccccc2[nH]1)c1ccccc1	58	?	20*	-2%	10µM*
Cc1cc(C)c(Nc2cc(S(=O)(=O)O)c(N)c3c2C(=O)c2ccccc2C3=O)c(C)c1	-14	?	-9	?	?
COC(=O)Cn1cc([N+](=O)[O-])nc1C	11	6%	6	-3%	4%
O=C(Nc1ccc(C(=O)N2CCOCC2)cc1)c1cccc(Br)c1	69	?	30*	-14%	7%
O=C(Cn1nnc(-c2ccc([N+](=O)[O-])cc2)n1)NNC(=O)c1ccccc1	-10	-19%	11	-7%	13%
O=C(CSc1nc2ccccc2c(=O)n1CC1CCCO1)Nc1ccccc1Cl (centres undefined)	-14	?	-7	-2%	-24%
CCCS(=O)(=O)N1CCCC(C(=O)NCCc2cccc(C)c2)C1 (centres undefined)	-5	?	-3	4%	-7%[0.00184 µM]
O=C(NC(C(=O)c1ccccc1)n1cnccc1=O)c1ccccc1 (centres undefined)	19	163%	22	-1%	44%
CCC(C)c1ccc(NC(=S)N2CCN(C(=O)C3CCCO3)CC2)cc1 (centres undefined)	-3	7%	1	-4%	-1%
COc1ccc(Cl)cc1C(=O)NC1=NCCS1	23	0%	16*	1%	36%
COc1cccc(NC=C2C(=O)OC3(CCCCC3)OC2=O)c1	67	29%	20	3%	29%
COc1cccc(N=Nc2c(=O)[nH]n3c(=O)c4c([nH]c23)CCC4)c1	18	-30%	0	-2%	-2%
COc1ccc(S(=O)(=O)CCC(=O)N2c3ccccc3CC2C)cc1 (centres undefined)	-8	10%	-5	-8%	-25%
O=C(Nc1cccc([N+](=O)[O-])c1)c1ccc2snnc2c1	-6	-2%	-4	-1%	-6%
OC(CNCc1ccc(F)cc1)(c1ccccc1)c1ccc(F)cc1 (centres undefined)	-9	1.7µM*	1	-1%	2.6µM*
C[C@H](NS(=O)(=O)c1ccc(Cl)cc1)C(=O)OCC(=O)NC(=O)Nc1ccc2c(c1)OCCO2	127*	83%	101*	-4%	95%
CN(C(=O)c1ccco1)c1nc(CC(=O)Nc2ccccc2)cs1	+	-3%	18	-12%	15%
CCOC(=O)/C=C/C(=O)OCC(=O)NCc1ccccc1	9	?	16*	-1%	-26%
Cc1ccccc1NC(=O)Cc1nc(CCl)cs1	-3	?	1	0%	?
c1ccc(Oc2nc(-c3ccccn3)nc3ccccc23)cc1	35*	1.3µM*	36*	-5%	1.7µM*

Screens: PubChem BioAssay, National Center for Advancing Translational Sciences (NCATS)
